PubChem BioAssay (NCATS)
Several values for one entry are separate records, joined by “and”; a condition that tells them apart may be missing. Identical values can stand only once. Results filed as inconclusive are left out. Activity calls are given as the source filed them. Unless noted, the call rests on the fitted dose curve; in most records, active means well fitted curve in the direction sought with a large enough effect; inconclusive means small, poorly fitted or top-dose-only effect, or another doubt; inactive means no such curve, though single readings can be large; an effect the other way counts as inactive or inconclusive.

Experiments:
[1] = Confirmatory qHTS for VERO E6 Cytotoxicity Assay: Counterscreen for SARS-CoV-2 CPE Assay (AID 1508605; calls by dose curve; further: nearly all actives have a fitted effect of over 60% in size; further: potency means the concentration at half of the fitted maximal effect)
[2] = Confirmatory qHTS for activators (rescue) of SARS-CoV-2 Cytopathic Effect (CPE) (AID 1508606; calls by dose curve; further: nearly all actives have a fitted effect of over 70% in size; further: potency means the concentration at half of the fitted maximal effect)
[3] = Cytotoxicity counterscreen for inhibitors of SARS-CoV-2 cell entry (AID 1645845; calls by dose curve; further: nearly all actives have a fitted effect of over 50% in size)
In short: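 Expi293F/hACE2 cells seeded overnight; cpd pin-transferred in DMSO, 1 h preincubation, + media, 48 h 37 C 5% CO2; ATPLite 1step luminescence; normalized to cells and no cells.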

[4] = Primary qHTS to identify inhibitors of SARS-CoV-2 cell entry (AID 1645846; calls by dose curve; further: nearly all actives have a fitted effect of over 45% in size; further: potency means the concentration at half of the fitted maximal effect); details: activity change, negative = inhibition: at 57.1 µM (top of the series) unless noted
In short: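 HEK293 cells stably expressing human ACE2, pre-treated 1 h with compound, then infected with MLV particles pseudotyped with Wuhan-Hu-1 spike (C-terminal 19-aa truncation). Luciferase luminescence after 48 h at 37 °C, normalised to spike PP and bald PP.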

[5] = Primary qHTS for inhibitors of La Crosse Virus (LACV) - induced cell death in SH-SY5Y cells (AID 1508616);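 further: top concentration of the series differs between compounds; 0% = infected DMSO wells and 100% = uninfected DMSO wells; higher means more rescue of cells from virus-induced death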
In short: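 Readout was luminescence from ATPLite 1step added after a 6-day LACV infection (0.01 MOI) of SH-SY5Y cells that had received pin-transferred compound 24 hr after seeding.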

[6] = biological target: Calcium and integrin-binding protein 1 (Homo sapiens) (UniProt Q99828); test: Confirmatory qHTS for Identification of Calcium Integrin Binding Protein 1 (CIB1) Competitor (AID 1508617); further: potency means the concentration at half of the fitted maximal effect; nearly all actives have a fitted effect of over 65% in size
In short: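 Fluorescence polarization competition: CIB1-GST (1 uM final) in 5 mM HEPES pH 7.4, 125 mM NaCl, 5 mM CaCl2, 0.01% Tween20 preincubated 15 min RT with compound (up to 114 uM), then FITC-alphaIIb peptide (100 nM) added, 15 min RT.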

[7] = Primary qHTS for small molecule stabilizers of the endoplasmic reticulum resident proteome: Secreted ER Calcium Modulated Protein (SERCaMP) assay (AID 1508630); further: on the % scale 0 is the no-effect control and ±100 the full control effect
In short: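 GLuc-SERCaMP-expressing SH-SY5Y cells, pretreated 16 h with compound, are challenged with thapsigargin to empty ER calcium stores; after 4 h, coelenterazine is added directly to the medium and luminescence is imaged.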

[8] = A High-Content qHTS Against Drug Library for the Identification of Small Molecules that Inhibit DYT1 Early Onset Primary Dystonia-Associated Cell Pathology (AID 1645839; calls by dose curve)
In short: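 Readout: %pathology, the punctate EGFP-TorsinA distribution from imaging, as the primary channel and cell count as the toxicity counterscreen. HEK293 Flp-In cells expressing delE TorsinA were induced with tetracycline and treated with compound for 48 h.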

[9] = biological target: Cytochrome P450 2C9 (Homo sapiens) (UniProt P11712); test: Cytochrome P450 family 2 subfamily C member 9 (CYP2C9) small molecule antagonists: luciferase biochemical (cell-free) qHTS assay (AID 1645842; active means well fitted curve in the direction sought with a large enough effect in the repeat runs; an effect the other way counts as inactive or inconclusive; further: nearly all actives have a fitted effect of over 55% in size; further: potency means the concentration at half of the fitted maximal effect)
In short: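 Luminescence, after 20 min with luciferin detection reagent, reflected CYP2C9 turnover during a 1 h NADPH-driven reaction at 37C. Enzyme-substrate mix contained 0.4% bovine serum albumin and was preincubated with compound 10 min at room temperature.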

[10] = biological target: N-terminal Xaa-Pro-Lys N-methyltransferase 1 (Homo sapiens) (UniProt Q9BV86); test: Confirmatory qHTS for Inhibitors of N-terminal methyltransferase 1 (NTMT1): MTaseGlo Assay (AID 1645874);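 further: luminescence from SAH made as NTMT1 methylates SPKRIA peptide using SAM; 0% = DMSO control and -100% = no-enzyme control; nearly all actives have a fitted effect of over 65% in size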
In short: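 Luminescent MTase-Glo read-out of SAH. 125 nM NTMT1, 100 uM SAM, 1 uM SPKRIA substrate, 30 min RT reaction after 15 min compound preincubation. Normalized to no-enzyme and DMSO controls; Hill fit.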

[11] = biological target: Calcium and integrin-binding protein 1 (Homo sapiens) (UniProt Q99828); test: Primary qHTS for Identification of Calcium Integrin Binding Protein 1 (CIB1) Competitor (AID 1508620);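 further: GST tagged CIB1 binding a fluorescein labelled alphaIIb integrin peptide tracer; top concentration of the series differs between compounds; on the % scale 0 is the no-effect control and ±100 the full control effect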
In short: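 Fluorescence polarization competition: CIB1-GST (1 uM final) preincubated with compound 15 min at room temperature, then FITC-labeled alphaIIb peptide (100 nM final) added for another 15 min. Polarization read at Ex 480/Em 540.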

[12] = biological target: Cytochrome P450 2D6 (Homo sapiens) (UniProt P10635); test: Cytochrome P450 family 2 subfamily D member 6 (CYP2D6) small molecule antagonists: luciferase biochemical (cell-free) qHTS assay (AID 1645840; active means well fitted curve in the direction sought with a large enough effect in the repeat runs; an effect the other way counts as inactive or inconclusive; further: nearly all actives have a fitted effect of over 55% in size; further: potency means the concentration at half of the fitted maximal effect)
In short: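 P450-Glo luminescent screen: recombinant CYP2D6 enzyme–proluciferin substrate mix preincubated with compound 10 min at room temperature, then NADPH regeneration added for 1 h at room temperature. Detection reagent added for 20 min; luciferin light read as relative luminescence units.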

[13] = Primary qHTS for inhibitors of nuclear receptor binding SET domain protein 2 (NSD2) in an isogenic RCH-ACV NSD2 p.E1099K mutant (9B) (AID 1645876); further: nearly all actives have a fitted effect of over 70% in size; further: potency means the concentration at half of the fitted maximal effect
[14] = Counterscreen qHTS for small molecule stabilizers of the endoplasmic reticulum resident proteome: GLuc-NoTag assay (AID 1508627); further: potency means the concentration at half of the fitted maximal effect;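 on activity change, negative = inhibition: SH-SY5Y cells given compound then 100 nM thapsigargin to empty ER calcium; 0% = thapsigargin alone and -100% = DMSO vehicle control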
In short: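 SH-SY5Y cells stably expressing constitutively secreted GLuc (no SERCaMP tag) were pre-incubated 5 h, treated with compound for 19 h, then 100 nM thapsigargin for 4 h at 37C; medium GLuc read by coelenterazine luminescence.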

[15] = Confirmatory qHTS for small molecule stabilizers of the endoplasmic reticulum resident proteome: Secreted ER Calcium Modulated Protein (SERCaMP) assay (AID 1508628); further: nearly all actives have a fitted effect of over 40% in size; further: potency means the concentration at half of the fitted maximal effect
In short: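 We seeded SH-SY5Y-GLuc-SERCaMP cells, added compounds (three concentrations in the primary run, eleven up to 76.6 uM in confirmation), incubated 16 h, depleted ER calcium with thapsigargin, and read luciferase 4 h later.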

[16] = Cell Viability qHTS for small molecule stabilizers of the endoplasmic reticulum resident proteome (AID 1508629); details: cell viability counter-screen, 100 nM thapsigargin for final 4 h;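 further: human SH-SY5Y neuroblastoma cells carrying the GLuc-SERCaMP reporter; compound exposure about 46 h in total before the viability read; on the % scale 0 is the no-effect control and ±100 the full control effect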
[17] = biological target: Calcium and integrin-binding protein 1 (Homo sapiens) (UniProt Q99828); test: Validation qHTS for Identification of Calcium Integrin Binding protein 1 (CIB1) Competitor (AID 1508618); further: on the % scale 0 is the no-effect control and ±100 the full control effect
In short: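 CIB1-GST (1 uM final) in 5 mM HEPES pH 7.4, 125 mM NaCl, 5 mM CaCl2, 0.01% Tween20 was preincubated 15 min at room temperature with compound (up to 114 uM), then FITC-alphaIIb peptide (100 nM) added for 15 min; fluorescence polarization read.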

[18] = biological target: Papain (Carica papaya) (UniProt P00784); test: Primary qHTS assay for inhibitors of the protease papain (AID 1645873)
[19] = biological target: Cytochrome P450 3A4 (Homo sapiens) (UniProt P08684); test: Cytochrome P450 family 3 subfamily A member 4 (CYP3A4) small molecule antagonists: luciferase qHTS assay (AID 1645841; active means well fitted curve in the direction sought with a large enough effect in the repeat runs; an effect the other way counts as inactive or inconclusive; further: nearly all actives have a fitted effect of over 45% in size)
In short: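 P450-Glo CYP3A4 enzyme with proluciferin substrate was preincubated with DMSO-dissolved compounds for 10 min at room temperature. NADPH regeneration solution started a 1 h reaction. Detection reagent stopped it, and luminescence was read after 20 min.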

Calcium and integrin-binding protein 1 (Homo sapiens), sequence (Q99828 whole entry, looked up): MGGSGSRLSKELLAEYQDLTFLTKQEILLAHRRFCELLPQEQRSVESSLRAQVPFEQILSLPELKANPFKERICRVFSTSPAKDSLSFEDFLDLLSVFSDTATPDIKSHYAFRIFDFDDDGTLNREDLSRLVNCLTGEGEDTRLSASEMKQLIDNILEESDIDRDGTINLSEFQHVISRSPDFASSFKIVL
Cytochrome P450 2D6 (Homo sapiens), sequence (P10635 whole entry, looked up): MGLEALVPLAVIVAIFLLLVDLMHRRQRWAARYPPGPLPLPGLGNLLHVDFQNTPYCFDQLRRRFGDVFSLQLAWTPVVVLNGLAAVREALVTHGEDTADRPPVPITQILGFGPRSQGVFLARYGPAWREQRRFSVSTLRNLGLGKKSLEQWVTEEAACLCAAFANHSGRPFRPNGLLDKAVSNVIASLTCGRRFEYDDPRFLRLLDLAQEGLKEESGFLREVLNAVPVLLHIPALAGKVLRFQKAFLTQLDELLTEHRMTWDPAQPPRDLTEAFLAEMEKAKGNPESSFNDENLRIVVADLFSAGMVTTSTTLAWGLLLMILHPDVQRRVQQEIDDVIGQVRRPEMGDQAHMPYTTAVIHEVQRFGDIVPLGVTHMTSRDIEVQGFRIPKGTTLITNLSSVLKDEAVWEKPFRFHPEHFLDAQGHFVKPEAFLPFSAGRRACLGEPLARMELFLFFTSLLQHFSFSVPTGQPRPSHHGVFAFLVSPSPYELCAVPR
Cytochrome P450 3A4 (Homo sapiens), sequence (P08684 whole entry, looked up): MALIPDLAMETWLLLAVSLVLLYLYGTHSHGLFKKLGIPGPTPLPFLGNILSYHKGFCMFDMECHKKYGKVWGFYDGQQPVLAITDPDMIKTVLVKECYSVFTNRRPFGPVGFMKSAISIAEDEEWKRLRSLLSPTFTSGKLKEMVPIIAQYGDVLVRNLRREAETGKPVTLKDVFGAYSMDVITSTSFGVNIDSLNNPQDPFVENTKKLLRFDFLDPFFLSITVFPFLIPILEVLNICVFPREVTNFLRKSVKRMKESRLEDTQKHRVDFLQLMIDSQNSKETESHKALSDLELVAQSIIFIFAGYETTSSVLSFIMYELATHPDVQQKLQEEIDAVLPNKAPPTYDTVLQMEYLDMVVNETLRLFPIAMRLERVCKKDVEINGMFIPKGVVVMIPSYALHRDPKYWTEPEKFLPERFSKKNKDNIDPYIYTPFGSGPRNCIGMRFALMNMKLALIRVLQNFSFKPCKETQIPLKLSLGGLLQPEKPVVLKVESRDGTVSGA
Cytochrome P450 2C9 (Homo sapiens), sequence (P11712 whole entry, looked up): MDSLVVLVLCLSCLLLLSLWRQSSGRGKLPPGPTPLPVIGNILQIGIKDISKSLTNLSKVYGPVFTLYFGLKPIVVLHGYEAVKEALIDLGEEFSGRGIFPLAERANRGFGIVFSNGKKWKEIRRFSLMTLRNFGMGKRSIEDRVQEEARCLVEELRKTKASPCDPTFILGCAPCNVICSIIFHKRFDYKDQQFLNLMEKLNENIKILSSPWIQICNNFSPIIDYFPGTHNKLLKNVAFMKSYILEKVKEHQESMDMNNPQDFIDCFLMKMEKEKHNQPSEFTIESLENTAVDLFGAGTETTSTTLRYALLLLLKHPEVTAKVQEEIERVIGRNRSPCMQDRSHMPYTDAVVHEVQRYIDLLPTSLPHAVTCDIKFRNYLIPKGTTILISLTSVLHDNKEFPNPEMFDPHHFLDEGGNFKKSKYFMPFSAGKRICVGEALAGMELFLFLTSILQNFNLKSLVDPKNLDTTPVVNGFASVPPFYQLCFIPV
Papain (Carica papaya), sequence (P00784 whole entry, looked up): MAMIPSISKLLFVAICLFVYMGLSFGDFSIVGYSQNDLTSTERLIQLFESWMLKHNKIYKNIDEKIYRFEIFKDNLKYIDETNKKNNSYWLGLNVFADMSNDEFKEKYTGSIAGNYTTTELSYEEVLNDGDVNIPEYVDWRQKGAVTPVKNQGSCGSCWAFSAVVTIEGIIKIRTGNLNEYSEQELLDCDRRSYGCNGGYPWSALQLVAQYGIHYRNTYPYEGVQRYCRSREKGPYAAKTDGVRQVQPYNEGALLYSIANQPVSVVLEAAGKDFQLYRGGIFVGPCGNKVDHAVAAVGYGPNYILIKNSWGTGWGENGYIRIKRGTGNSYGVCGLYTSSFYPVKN
N-terminal Xaa-Pro-Lys N-methyltransferase 1 (Homo sapiens), sequence (Q9BV86 whole entry, looked up): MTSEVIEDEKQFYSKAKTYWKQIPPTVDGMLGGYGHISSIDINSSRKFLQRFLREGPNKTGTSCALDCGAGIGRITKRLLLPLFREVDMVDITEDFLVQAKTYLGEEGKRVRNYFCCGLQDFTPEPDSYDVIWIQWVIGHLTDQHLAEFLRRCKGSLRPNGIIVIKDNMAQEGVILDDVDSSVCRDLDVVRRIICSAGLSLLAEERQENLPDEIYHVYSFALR

CCN(CC)CCNc1ccc(CO)c2sc3ccccc3c(=O)c12
inactive: Potency [2]
active: Potency [1] 10 µM

CN1CCCN(C(c2ccccc2)c2ccc(Cl)cc2)CC1 (stereo unspecified)
active: Potency [2] 10 µM
inactive: Potency [3]

CO[C@@H]1[C@@H](O[C@@H]2O[C@H](C)[C@@H](O[C@H]3C[C@@](C)(O)[C@@H](O)[C@H](C)O3)[C@H](N(C)C)[C@H]2O)[C@@H](CC=O)C[C@@H](C)[C@@H](O[C@@H]2CC[C@H](N(C)C)[C@@H](C)O2)/C=C/C=C/C[C@@H](C)OC(=O)C[C@H]1OC(C)=O
inactive: Potency [1] | Potency [3]

c1ccc(-c2ccc(C(c3ccccc3)n3ccnc3)cc2)cc1 (stereo unspecified)
inactive: Potency [1]

CN(C)CC/C=C1\c2ccccc2Sc2ccc(Cl)cc21
active: Potency [2] 8.91 µM | Potency [4] 20 µM
inactive: Potency [1]

CC(C(O)c1ccccc1)N(C)CCOC(c1ccccc1)c1ccccc1 (stereo unspecified)
active: Potency [2] 10 µM
inactive: Potency [1] | Potency [3]

C[C@@H](CN(C)C)CN1c2ccccc2Sc2ccccc21
inactive: Potency [1] | Potency [3]

COc1cccc(CCc2ccccc2OCC(CN(C)C)OC(=O)CCC(=O)O)c1 (stereo unspecified)
inactive: Potency [1] | Potency [3]

CN(C)CCc1c[nH]c2cccc(O)c12
inactive: outcome [5] | outcome [7] | outcome [8] | Potency [9] | Potency [10]
active: Potency [6] 126 µM

C[C@@H]1CN(C2CCC(C#N)(c3ccc(F)cc3)CC2)CC[C@]1(C(=O)O)c1ccccc1 (stereo partly specified)
active: Potency [12] 0.049 µM
inactive: outcome [5] | Potency [11] | outcome [7] | outcome [8] | Potency [9] | Potency [3] | Potency [13]
-31.8%: activity change, negative = inhibition [4]

C[C@]12CC[C@H]3[C@@H](CCC4=CC(=O)CC[C@@H]43)[C@@H]1CC[C@@H]2O
inactive: outcome [5] | Potency [11] | outcome [7] | outcome [8] | Potency [12] | Potency [9]

CC(C)=CCN1CC[C@@]2(C)c3cc(O)ccc3C[C@@H]1[C@@H]2C
active: Potency [15] 28.2 µM | Potency [13] 18.9 µM
inactive: outcome [5] | Potency [11] | Potency [14] | max response [16] -7.58% | outcome [8] | Potency [9]

O=C1NCN(c2ccccc2)C12CCN(CCCOc1ccc(F)cc1)CC2
inactive: outcome [5] | Potency [11] | max response [16] -6.39%
active: Potency [14] 8.91 µM | Potency [15] 2.51 µM and 3.16 µM | Potency [12] 0.347 µM | Potency [13] 6.68 µM

CCOC(=O)c1cncn1C(C)c1ccccc1 (stereo unspecified)
active: Potency [9] 11 µM
inactive: outcome [5] | Potency [11] | outcome [7] | outcome [8] | Potency [12] | Potency [3] | Potency [4] | Potency [13]

Oc1ccc2[nH]cc(CCCCN3CC=C(c4ccccc4)CC3)c2c1
inactive: outcome [5] | Potency [11] | Potency [14]
active: Potency [15] 12.6 µM | Potency [13] 7.5 µM

c1cc2c(c(N3CCNCC3)c1)OCCO2
inactive: outcome [5] | Potency [11] | Potency [14] | Potency [15] | max response [16] 5.26% | outcome [8] | Potency [12]

O=C(NC(=O)c1c(F)cccc1F)Nc1cc(Cl)c(OC(F)(F)C(F)C(F)(F)F)cc1Cl (stereo unspecified)
inactive: outcome [5] | Potency [11] | outcome [7] | outcome [8] | Potency [12] | Potency [3]
active: Potency [9] 19.5 µM

CCCC[N+]1(C)[C@@H]2CC(OC(=O)[C@H](CO)c3ccccc3)C[C@H]1[C@@H]1O[C@@H]12 (stereo partly specified)
-15.6%: activity change, negative = inhibition [4]
inactive: outcome [5] | Potency [11] | Potency [14] | Potency [15] | outcome [8] | Potency [3] | Potency [13]
active: Potency [12] 2.75 µM

COC(=O)C1=CCCN(C)C1
inactive: outcome [5] | outcome [17] | Potency [11] | outcome [7] | outcome [8] | Potency [9] | outcome [18] | Potency [13]

CC(C)(O)C(Cl)(Cl)Cl
inactive: outcome [5] | Potency [11] | outcome [7] | outcome [8] | Potency [12] | Potency [9] | Potency [3] | Potency [4] | Potency [13]

C[C@]12C=CC(=O)C=C1CC[C@@H]1[C@@H]2CC[C@@]2(C)[C@H]1CC[C@]2(C)O
inactive: outcome [5] | Potency [11] | outcome [7] | outcome [8] | Potency [12] | Potency [19]
active: Potency [13] 23.7 µM

CCCN(CCC)CCc1c[nH]c2ccccc12
active: Potency [12] 0.394 µM
inactive: outcome [5] | Potency [11] | outcome [7] | outcome [8] | Potency [19]

CC[C@H](O)C(C[C@H](C)N(C)C)(c1ccccc1)c1ccccc1
active: Potency [15] 50.1 µM
inactive: outcome [5] | Potency [11] | Potency [13]

COc1cc(N)c(Cl)cc1C(=O)NC1CN2CCC1CC2 (stereo unspecified)
inactive: outcome [5] | Potency [11] | outcome [7] | outcome [8] | Potency [9] | Potency [13]
active: Potency [12] 15.5 µM

ClCCCN1CCN(c2cccc(Cl)c2)CC1
inactive: outcome [5] | Potency [11] | outcome [7] | outcome [8] | Potency [19] | Potency [13]
active: Potency [12] 1.1 µM

CCC(=O)OC1(c2ccccc2)CCN(C)CC1
inactive: outcome [5] | Potency [11] | Potency [14] | outcome [8] | Potency [13]

CC(Cc1ccccc1)NCCCCl (stereo unspecified)
inactive: outcome [5] | Potency [11] | outcome [7] | outcome [8]

CCCC(C)C1(CC)C(=O)N=C(S)NC1=O (stereo unspecified)
inactive: outcome [5] | Potency [11] | outcome [7] | outcome [8] | Potency [12]
active: Potency [9] 15.5 µM

CNC(C)Cc1ccc2c(c1)OCO2 (stereo unspecified)
inactive: outcome [5] | Potency [11] | outcome [7] | outcome [8] | Potency [9]
active: Potency [12] 0.693 µM

CCOP(=S)(OCC)O/N=C(\C#N)c1ccccc1
inactive: outcome [5] | Potency [11] | outcome [7] | outcome [8]
active: Potency [12] 13.8 µM | Potency [9] 2.19 µM

Clc1ccc(CO/N=C(\Cn2ccnc2)c2ccc(Cl)cc2Cl)c(Cl)c1
inactive: outcome [5] | Potency [11]

CC(CC(C(N)=O)(c1ccccc1)c1ccccc1)N(C)C (stereo unspecified)
-7.18%: activity change, negative = inhibition [4]
active: Potency [12] 7.76 µM
inactive: outcome [5] | Potency [11] | outcome [7] | outcome [8] | Potency [9] | Potency [3] | Potency [13]
